# Records with an inconclusive call do not appear. A call without a number means that no potency is given here. Calls of active or inactive are those of the source. Calls follow the shape of the dose curve; as a rule, active = well fitted cell-killing curve with a large enough effect; inconclusive = small, poorly fitted or top-dose-only effect, or effect the other way; inactive = flat fitted curve, though single readings scatter.
# Test system: Tov-21-G
# Test: Primary qHTS to identify gynecologic anti-cancer compounds using libraries of approved drugs and bioactive compounds (AID 1345084); also: nearly all actives have a fitted effect of over 55% in size
# Settings: Gynecologic cancer cell panel viability, ATPlite luminescence, 48 h; series mostly up to 57.5 µM
# Procedure, shortened: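 Cells, 1,000 per well, were allowed to settle for 16 h at 37 C before compound addition. Five concentrations were tested for 48 h, and viability was read by ATPlite luminescence after 15 min at room temperature.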
row,Compound,Potency
1,CC1(C)[C@H](C(=O)O)N2C(=O)C[C@H]2S1(=O)=O,inactive
2,O=C(O)CCn1c2c(c3ccccc31)C[C@H](NS(=O)(=O)c1ccc(F)cc1)CC2,inactive
3,CCOCC(O)COc1ccc(NC(=O)CC[S+](C)C)cc1 (stereo not given),inactive
4,Cc1cccc(Nc2ccncc2S(=O)(=O)NC(=O)NC(C)C)c1,inactive
5,CNS(=O)(=O)CCc1ccc2[nH]cc(C3CCN(C)CC3)c2c1,inactive
6,CC(C)(C)NC(=O)[C@H]1CC[C@H]2[C@@H]3CC[C@H]4NC(=O)C=C[C@]4(C)[C@H]3CC[C@]12C,inactive
7,C[C@@H]1C[C@H]2[C@@H]3CCC4=CC(=O)C=C[C@]4(C)[C@@]3(Cl)[C@@H](O)C[C@]2(C)[C@@]1(OC(=O)c1ccco1)C(=O)CCl,inactive
8,Cc1cc(NS(=O)(=O)c2ccc(N)cc2)no1,inactive
9,O=NN(CCCl)C(=O)NC1CCCCC1,inactive
10,CNCC[C@H](Oc1cccc2ccccc12)c1cccs1,inactive
11,COc1cnc(NS(=O)(=O)c2ccc(N)cc2)nc1,inactive
12,Cn1nnc2c(C(N)=O)ncn2c1=O,inactive
13,OC(Cn1cncn1)(Cn1cncn1)c1ccc(F)cc1F,inactive
14,CCOC(=O)c1ccc(OC(=O)CCCCCN=C(N)N)cc1,inactive
15,CC1=NN(c2ccccc2)C(=O)C1,inactive
16,C[C@@H]1CN(c2c(F)c(N)c3c(=O)c(C(=O)O)cn(C4CC4)c3c2F)C[C@H](C)N1,inactive
17,CCN(C)C(=O)Oc1cccc([C@H](C)N(C)C)c1,inactive
18,Cc1ncc([N+](=O)[O-])n1CCO,inactive

row,Compound,Potency
1,CN1CCN(c2c(F)cc3c(=O)c(C(=O)O)cn4c3c2OCN4C)CC1,inactive
2,CN(CCOc1ccc(CC2SC(=O)NC2=O)cc1)c1ccccn1 (stereo not given),inactive
3,Cc1onc(-c2ccccc2Cl)c1C(=O)N[C@@H]1C(=O)N2[C@@H]1SC(C)(C)[C@@H]2C(=O)O,inactive
4,Cc1nnc(NS(=O)(=O)c2ccc(N)cc2)s1,inactive
5,Nc1ccc(S(=O)(=O)Nc2ccccn2)cc1,inactive
6,Cc1noc(NS(=O)(=O)c2ccc(N)cc2)c1C,inactive
7,C#CCN[C@@H]1CCc2ccccc21,inactive
8,CCCN[C@H]1CCc2nc(N)sc2C1,inactive
9,NS(=O)(=O)c1cc2c(cc1Cl)NC(C(Cl)Cl)NS2(=O)=O (stereo not given),inactive
10,CC[C@H](NC(C)C)[C@H](O)c1ccc(O)c2[nH]c(=O)ccc12,inactive
11,O=C(O)c1cc(=O)[nH]c(=O)[nH]1,inactive
12,Cn1c(=O)c2c(ncn2CC(O)CO)n(C)c1=O (stereo not given),inactive
13,CO[C@@H]1[C@@H](OC(N)=O)[C@@H](O)[C@H](Oc2ccc3c(O)c(NC(=O)c4ccc(O)c(CC=C(C)C)c4)c(=O)oc3c2C)OC1(C)C,inactive
14,NCCCC(O)(P(=O)(O)O)P(=O)(O)O,inactive
15,CCn1cc(C(=O)O)c(=O)c2cc(F)c(N3CCNCC3)nc21,inactive
16,COc1nc(N)nc2c1ncn2[C@@H]1O[C@H](CO)[C@@H](O)[C@@H]1O,inactive
17,COc1ccccc1OCC(O)COC(N)=O (stereo not given),inactive

# From PubChem BioAssay (NCATS)
